PubChem BioAssay (EPA / NIEHS)
The source made the active and inactive calls. The calls were made as follows: active = hit-call score of the fitted dose curve at least 0.9, where 1 is the maximum; inactive = score below 0.9.

Key:
[1] = ATG_ISRE_CIS: Attagene CIS-FACTORIAL HepG2 Assay for human Interferon Regulatory Factor 1 (IRF1) binding to an Interferon-Stimulated Response Element (ISRE) (AID 2282948); settings: HepG2 ISRE cis-reporter (Attagene), mRNA transcription readout; actives raise or lower the signal
In short: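 HepG2 cells transiently transfected with multiplexed cis-promoter reporter units; after 24 h compound exposure, reporter mRNA quantified by RT-PCR, FAM labelling, HpaI digestion and capillary electrophoresis. Bidirectional fit versus DMSO baseline.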

[2] = ATG_M_32_CIS: Attagene CIS-FACTORIAL HepG2 Assay for M32 Transcription Factor (Internal Marker) (AID 2282949); settings: HepG2 Attagene cis-factorial M32 reporter, mRNA; actives raise or lower the signal;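 also: background control marker of the multiplexed CIS panel rather than a real target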
In short: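 Following 24 h chemical exposure of HepG2 cells transiently expressing cis-promoter reporter constructs, reporter transcript levels were determined by RT-PCR with fluorescent labelling and capillary electrophoresis, then fitted bidirectionally against DMSO.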

[3] = ATG_M_06_CIS: Attagene CIS-FACTORIAL HepG2 Assay for M06 Transcription Factor (Internal Marker) (AID 2282950); settings: HepG2 Attagene CIS-FACTORIAL M06 internal marker reporter; actives raise or lower the signal
In short: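 Internal background marker within multiplexed cis-reporter HepG2 system. Cells transiently transfected, dosed 24 h; reporter mRNA measured by RT-PCR, HpaI digestion and capillary electrophoresis. Bidirectional fit relative to DMSO.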

[4] = molecular target: Hypoxia-inducible factor 1-alpha (Homo sapiens) (UniProt Q16665); assay: ATG_HIF1a_CIS: Attagene CIS-FACTORIAL HepG2 Assay for human Hypoxia Inducible Factor 1 (HIF1A) (AID 2282951); settings: HepG2 Attagene cis-factorial HIF1a reporter transcription; actives raise or lower the signal
Sequence of Hypoxia-inducible factor 1-alpha (Homo sapiens) (Q16665 whole entry, looked up): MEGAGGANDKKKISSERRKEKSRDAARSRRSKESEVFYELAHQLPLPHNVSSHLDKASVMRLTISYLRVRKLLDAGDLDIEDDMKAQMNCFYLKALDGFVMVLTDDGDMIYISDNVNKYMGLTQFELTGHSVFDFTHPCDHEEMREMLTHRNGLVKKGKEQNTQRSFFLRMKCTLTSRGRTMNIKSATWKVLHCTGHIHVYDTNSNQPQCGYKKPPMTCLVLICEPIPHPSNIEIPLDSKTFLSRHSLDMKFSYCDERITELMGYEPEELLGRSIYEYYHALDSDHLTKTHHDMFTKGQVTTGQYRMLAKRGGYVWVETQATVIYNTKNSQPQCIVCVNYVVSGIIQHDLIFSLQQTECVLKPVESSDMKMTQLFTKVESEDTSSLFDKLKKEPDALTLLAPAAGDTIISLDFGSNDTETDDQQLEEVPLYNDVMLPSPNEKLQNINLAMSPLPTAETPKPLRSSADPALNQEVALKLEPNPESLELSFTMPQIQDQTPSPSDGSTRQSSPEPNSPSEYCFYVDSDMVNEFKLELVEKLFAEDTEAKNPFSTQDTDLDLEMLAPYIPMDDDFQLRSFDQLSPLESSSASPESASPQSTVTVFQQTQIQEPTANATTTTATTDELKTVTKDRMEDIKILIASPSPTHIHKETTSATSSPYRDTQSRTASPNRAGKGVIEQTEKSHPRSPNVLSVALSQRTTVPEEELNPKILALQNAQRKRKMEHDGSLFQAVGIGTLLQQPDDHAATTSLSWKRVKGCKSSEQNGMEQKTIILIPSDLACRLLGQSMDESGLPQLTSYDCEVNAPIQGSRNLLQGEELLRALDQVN
In short: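 Endogenous-TF cis reporter readout, human HepG2 cells, 24 h incubation; mRNA detected via RT-PCR and capillary electrophoresis fluorescence; DMSO-normalised bidirectional fitting.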

[5] = molecular target: Hepatocyte nuclear factor 6 (Homo sapiens) (UniProt Q9UBC0); assay: ATG_HNF6_CIS: Attagene CIS-FACTORIAL HepG2 Assay for human Hepatocyte Nuclear Factor 6 (HNF6) (AID 2282952); settings: HepG2 Attagene cis-factorial HNF6 reporter transcription; actives raise or lower the signal
Sequence of Hepatocyte nuclear factor 6 (Homo sapiens) (Q9UBC0 whole entry, looked up, the tested form may be a part): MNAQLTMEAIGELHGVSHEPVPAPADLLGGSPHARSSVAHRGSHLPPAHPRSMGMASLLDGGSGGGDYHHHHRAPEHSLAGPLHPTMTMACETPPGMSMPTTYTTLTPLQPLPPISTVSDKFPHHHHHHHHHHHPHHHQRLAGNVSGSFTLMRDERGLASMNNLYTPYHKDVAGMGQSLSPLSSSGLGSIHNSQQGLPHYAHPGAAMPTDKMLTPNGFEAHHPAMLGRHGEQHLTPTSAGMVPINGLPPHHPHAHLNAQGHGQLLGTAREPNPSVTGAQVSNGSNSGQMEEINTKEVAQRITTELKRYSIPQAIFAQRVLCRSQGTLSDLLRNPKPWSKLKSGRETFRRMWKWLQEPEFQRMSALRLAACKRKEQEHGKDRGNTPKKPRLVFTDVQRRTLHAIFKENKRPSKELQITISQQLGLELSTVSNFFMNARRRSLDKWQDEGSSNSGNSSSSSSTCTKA
In short: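 Reporter mRNA induction or loss in HepG2 after 24 h exposure; transient cis-MRTU transfection; fragments quantified by capillary electrophoresis; bidirectional analysis, DMSO as negative control.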

[6] = molecular target: Heat shock factor protein 1 (Homo sapiens) (UniProt Q00613); assay: ATG_HSE_CIS: Attagene CIS-FACTORIAL HepG2 Assay for human Heat Shock Transcription Factor 1 (HSE) (AID 2282953); settings: HepG2 HSE cis-reporter, Attagene RNA transcription; actives raise or lower the signal
Sequence of Heat shock factor protein 1 (Homo sapiens) (Q00613 whole entry, looked up): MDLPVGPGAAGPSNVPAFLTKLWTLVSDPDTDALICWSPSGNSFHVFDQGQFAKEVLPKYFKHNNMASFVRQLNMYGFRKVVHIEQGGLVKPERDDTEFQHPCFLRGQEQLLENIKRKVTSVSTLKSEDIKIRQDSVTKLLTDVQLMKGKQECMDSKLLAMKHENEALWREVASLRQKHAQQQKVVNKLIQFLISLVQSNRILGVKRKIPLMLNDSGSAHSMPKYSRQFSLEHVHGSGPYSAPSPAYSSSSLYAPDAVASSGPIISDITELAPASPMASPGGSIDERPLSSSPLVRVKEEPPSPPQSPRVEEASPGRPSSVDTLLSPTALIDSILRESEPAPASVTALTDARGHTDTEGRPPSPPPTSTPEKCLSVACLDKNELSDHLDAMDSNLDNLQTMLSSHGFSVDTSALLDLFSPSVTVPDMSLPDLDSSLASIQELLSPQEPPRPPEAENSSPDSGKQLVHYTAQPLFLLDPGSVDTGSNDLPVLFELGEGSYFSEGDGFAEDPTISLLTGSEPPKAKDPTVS
In short: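 HepG2 cells transfected with cis-promoter reporter units sensing endogenous transcription factor activity; reporter mRNA quantified 24 h post-dose by RT-PCR and capillary electrophoresis of 6-FAM-labelled products. Bidirectional fitting against DMSO.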

[7] = ATG_MRE_CIS: Attagene CIS-FACTORIAL HepG2 Assay for human Metal Responsive Element (MRE) (AID 2282954); settings: HepG2 MRE cis-reporter transcription, Attagene multiplex; actives raise or lower the signal
In short: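 HepG2 cells transiently transfected with multiple cis-element reporter units measure endogenous MTF1-driven transcription. After 24 h compound exposure, reporter mRNA is quantified by RT-PCR with 6-FAM labelling, HpaI digestion and capillary electrophoresis; bidirectional fits versus DMSO.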

[8] = ATG_PBREM_CIS: Attagene CIS-FACTORIAL HepG2 Assay for human Phenobarbital-responsive Enhancer Module (PBREM) (AID 2282955); settings: HepG2 PBREM cis-reporter, Attagene multiplexed transcription; actives raise or lower the signal
In short: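 Readout: reporter mRNA, fluorescent RT-PCR fragments separated by capillary electrophoresis. System: HepG2 transiently transfected with cis-regulated reporter units. Exposure: 24 h. Analysis: bidirectional, DMSO baseline.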

[9] = molecular target: Paired box protein Pax-6 (Homo sapiens) (UniProt P26367); assay: ATG_Pax6_CIS: Attagene CIS-FACTORIAL HepG2 Assay for human Paired Box 6 (PAX6) (AID 2282956); settings: HepG2 CIS-FACTORIAL PAX6 reporter transcription, RNA readout; actives raise or lower the signal
Sequence of Paired box protein Pax-6 (Homo sapiens) (P26367 whole entry, looked up): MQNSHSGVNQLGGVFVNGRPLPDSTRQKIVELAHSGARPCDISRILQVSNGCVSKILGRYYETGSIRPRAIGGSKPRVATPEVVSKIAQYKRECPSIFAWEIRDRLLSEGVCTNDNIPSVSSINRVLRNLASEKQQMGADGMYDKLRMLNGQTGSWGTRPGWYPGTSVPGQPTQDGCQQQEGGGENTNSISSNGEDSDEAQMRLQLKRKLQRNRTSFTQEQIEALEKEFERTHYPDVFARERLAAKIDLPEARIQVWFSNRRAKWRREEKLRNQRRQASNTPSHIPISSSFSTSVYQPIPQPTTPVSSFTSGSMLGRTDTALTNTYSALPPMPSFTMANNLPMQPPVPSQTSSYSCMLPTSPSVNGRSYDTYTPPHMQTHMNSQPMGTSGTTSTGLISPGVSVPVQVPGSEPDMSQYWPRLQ
In short: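 HepG2 cells transiently transfected with multiplexed cis-promoter reporter units (endogenous TF activity) were dosed for 24 h. Reporter mRNA was quantified by RT-PCR, 6-FAM labeling, HpaI digestion and capillary electrophoresis; bidirectional fitting versus DMSO baseline.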

[10] = ATG_PXRE_CIS: Attagene CIS-FACTORIAL HepG2 Assay for human Pregnane X Receptor Element (PXRE) (AID 2282957); settings: HepG2 Attagene CIS-FACTORIAL PXRE reporter, mRNA; actives raise or lower the signal
In short: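 Transiently transfected HepG2 cells were dosed and incubated for 24 h. RNA was then isolated, DNase-treated, reverse-transcribed and reporter sequences amplified. Labeled, HpaI-digested fragments were quantified by capillary electrophoresis against DMSO.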

[11] = ATG_PPRE_CIS: Attagene CIS-FACTORIAL HepG2 Assay for human Peroxisome Proliferator-activated Response Element (PPRE) (AID 2282958); settings: HepG2 PPRE cis-element reporter, Attagene transcription factor profiling; actives raise or lower the signal
In short: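 After human HepG2 hepatoma cells were transiently transfected with cis-promoter reporter constructs, they were exposed to test chemicals for 24 hours. Reporter RNA was then reverse-transcribed, PCR-amplified, FAM-labeled, HpaI-digested and quantified by capillary electrophoresis.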

[12] = ATG_RORE_CIS: Attagene CIS-FACTORIAL HepG2 Assay for human RAR-related Orphan Receptor Element (RORE) (AID 2282959); settings: HepG2 Attagene cis-factorial RORE reporter, mRNA; actives raise or lower the signal
In short: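 Measured here: transcript induction of a cis-regulated reporter in HepG2 cells transiently transfected via FuGene 6. After 24 h, RNA was processed by RT-PCR and fluorescent capillary electrophoresis; DMSO defined baseline activity.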

[13] = molecular target: Transcription factor Sp1 (Homo sapiens) (UniProt P08047); assay: ATG_Sp1_CIS: Attagene CIS-FACTORIAL HepG2 Assay for human Specificity Protein 1 (Sp1) (AID 2282961); settings: HepG2 Sp1 cis-reporter transcription, actives raise or lower the signal
Sequence of Transcription factor Sp1 (Homo sapiens) (P08047 whole entry, looked up): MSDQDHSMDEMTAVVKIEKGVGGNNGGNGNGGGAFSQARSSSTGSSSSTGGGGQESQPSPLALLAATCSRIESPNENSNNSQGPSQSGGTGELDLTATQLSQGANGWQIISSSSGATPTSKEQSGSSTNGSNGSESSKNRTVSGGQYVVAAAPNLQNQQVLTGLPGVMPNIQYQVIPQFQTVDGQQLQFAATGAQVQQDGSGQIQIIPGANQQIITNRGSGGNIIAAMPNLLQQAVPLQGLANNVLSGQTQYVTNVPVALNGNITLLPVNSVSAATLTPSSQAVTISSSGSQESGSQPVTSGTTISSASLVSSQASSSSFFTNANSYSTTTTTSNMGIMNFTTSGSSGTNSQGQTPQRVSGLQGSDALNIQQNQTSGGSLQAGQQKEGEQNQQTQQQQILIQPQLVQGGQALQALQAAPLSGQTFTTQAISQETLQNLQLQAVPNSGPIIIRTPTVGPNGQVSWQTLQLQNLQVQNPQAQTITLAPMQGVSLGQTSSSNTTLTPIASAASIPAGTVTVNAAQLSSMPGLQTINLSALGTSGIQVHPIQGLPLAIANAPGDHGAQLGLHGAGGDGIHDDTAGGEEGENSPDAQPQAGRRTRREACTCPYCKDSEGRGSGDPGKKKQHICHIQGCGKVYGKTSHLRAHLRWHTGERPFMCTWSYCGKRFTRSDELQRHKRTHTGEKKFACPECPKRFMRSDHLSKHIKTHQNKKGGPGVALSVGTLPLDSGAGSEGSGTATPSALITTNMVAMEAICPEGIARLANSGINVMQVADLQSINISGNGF
In short: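 After transient transfection of HepG2 cells with cis-promoter reporter units and 24 h chemical treatment, reporter transcripts were quantified by RT-PCR and capillary electrophoresis fluorescence. Gain- and loss-of-signal fitted against DMSO.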

[14] = ATG_SREBP_CIS: Attagene CIS-FACTORIAL HepG2 Assay for human Sterol Regulatory Element Binding (SREBP) (AID 2282962); settings: HepG2 Attagene cis-factorial SREBP reporter, mRNA; actives raise or lower the signal
In short: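 HepG2 cells transiently transfected with multiplexed cis-element reporter units report endogenous transcription factor activity. After 24 h of chemical exposure, reporter mRNA was quantified by RT-PCR, 6-FAM labelling, HpaI digestion and capillary electrophoresis; bidirectional fits used DMSO as baseline.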

[15] = molecular target: Signal transducer and activator of transcription 3 (Homo sapiens) (UniProt P40763); assay: ATG_STAT3_CIS: Attagene CIS-FACTORIAL HepG2 Assay for human Signal Transducer and Activator of Transcription 3 (STAT3) (AID 2282963); settings: HepG2, Attagene cis-factorial STAT3 reporter transcription; actives raise or lower the signal
Sequence of Signal transducer and activator of transcription 3 (Homo sapiens) (P40763 whole entry, looked up): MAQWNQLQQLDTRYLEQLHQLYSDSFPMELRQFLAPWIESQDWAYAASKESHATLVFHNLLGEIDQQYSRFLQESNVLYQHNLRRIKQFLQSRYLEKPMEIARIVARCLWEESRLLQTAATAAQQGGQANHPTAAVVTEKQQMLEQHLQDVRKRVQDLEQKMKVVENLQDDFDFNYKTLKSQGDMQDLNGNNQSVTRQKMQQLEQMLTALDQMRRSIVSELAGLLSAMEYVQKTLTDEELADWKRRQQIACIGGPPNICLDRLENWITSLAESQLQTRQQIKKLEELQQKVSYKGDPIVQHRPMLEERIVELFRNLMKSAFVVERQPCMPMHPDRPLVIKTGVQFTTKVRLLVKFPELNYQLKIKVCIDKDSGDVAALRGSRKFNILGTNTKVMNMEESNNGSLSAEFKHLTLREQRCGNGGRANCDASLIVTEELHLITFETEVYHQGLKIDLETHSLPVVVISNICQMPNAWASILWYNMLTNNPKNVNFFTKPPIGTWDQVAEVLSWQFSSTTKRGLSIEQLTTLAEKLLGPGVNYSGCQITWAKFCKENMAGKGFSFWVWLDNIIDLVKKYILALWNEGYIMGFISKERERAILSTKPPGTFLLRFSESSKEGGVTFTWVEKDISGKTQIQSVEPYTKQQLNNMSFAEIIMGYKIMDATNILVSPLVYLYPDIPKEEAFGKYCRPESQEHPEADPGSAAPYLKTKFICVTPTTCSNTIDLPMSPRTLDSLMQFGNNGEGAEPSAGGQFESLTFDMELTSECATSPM
In short: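 HepG2 cells transiently transfected with cis-element-driven multiple reporter transcription units; after 24 h chemical exposure, reporter mRNA measured by RT-PCR, 6-FAM primer-extension labelling, HpaI digestion and capillary electrophoresis. Bidirectional fitting versus DMSO baseline.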

[16] = ATG_TA_CIS: Attagene CIS-FACTORIAL HepG2 Assay for human TA Basal Promoter (AID 2282964); settings: HepG2 Attagene CIS-factorial TA basal promoter reporter; actives raise or lower the signal
In short: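 HepG2 cells transiently transfected with multiple reporter units under cis promoter elements, reporting endogenous transcription factor activity; this endpoint tracks the TA basal promoter as background control. Reporter mRNA after 24 h dosing measured by RT-PCR/capillary electrophoresis; bidirectional fits versus DMSO.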

[17] = ATG_TCF_b_cat_CIS: Attagene CIS-FACTORIAL HepG2 Assay for human T-Cell-Factor with beta-catenin (TCF/b-cat) (AID 2282965); settings: HepG2 TCF/beta-catenin cis-reporter transcription, actives raise or lower the signal
In short: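 In this cis-format system, transfected HepG2 cells report endogenous transcription factor activity. Readout after 24 h exposure is reporter transcript abundance from RT-PCR and capillary electrophoresis, analysed for gain or loss of signal versus DMSO.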

[18] = ATG_Sox_CIS: Attagene CIS-FACTORIAL HepG2 Assay for human SRY-box transcription factor (SOX) (AID 2282960); settings: HepG2 Attagene cis-factorial SOX reporter, mRNA; actives raise or lower the signal
In short: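 Using transiently transfected HepG2 cells, reporter transcription driven by cis elements was assessed 24 h after dosing. Signal was fluorescence of capillary-separated RT-PCR products, with DMSO defining baseline activity.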

Measured: AC50

ClC1=C(Cl)[C@]2(Cl)[C@H]3[C@H]([C@H]4C=C[C@H]3C4)[C@@]1(Cl)C2(Cl)Cl
active: [4] 4.66 µM | [7] 3.77 µM | [10] 1.6 µM
not listed: [18]
inactive: all other assays above

Cc1ccccc1N
not listed: [7] | [8] | [11] | [16] | [17] | [18]
inactive: all other assays above

Cc1ccc(N)cc1Cl
not listed: [7] | [10] | [11]
inactive: all other assays above
